Experimental data from the supplement of paper PMC10849652.
The full data set covers some 8,800 targets. This sample favours those with a hit. About 0.5% of all pairs of compound and target were hits. Values without a mark were called inactive.

Experiments:
Test in all cases: log2 fold change, soluble protein after heating vs DMSO (PISA); higher = thermal stabilisation; K562 lysate, 10 uM; active = over 0.2 and 3.5 SD of the protein, either way, in both replicates (recomputed)
[1] = compound: NCC(=O)Nc1ccc(-n2nc(C(F)(F)F)cc2-c2ccc3c(ccc4ccccc43)c2)cc1
Summary of the method: (§1)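 K562 pellets were dounce-homogenised in PBS pH 7.4 containing 1 mM MgCl2, and the crude extract, at 1 mg/mL protein, was exposed to 10 μM compound for 30 min. Aliquots were heated for 3 min across 48°C-58°C, pooled, brought to 0.5% NP-40 at 4°C and spun at 21,000xg for 90 min, with the supernatant taken as soluble protein. TMTpro 16plex LC-MS/MS with equalised channel sums quantified that protein. Values are log-two fold changes in thermal stability relative to solvent controls, taken from duplicates.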

[2] = compound: O=C(CCCCCCC(=O)Nc1ccccc1)NO [vorinostat]
Summary of the method: as §1

[3] = compound: O=C(O)c1ccc2c(c1)nc(Nc1cccc(Cl)c1)c1ccncc12 [silmitasertib]
Summary of the method: as §1

[4] = compound: O=C1NC(=O)C(c2cnc3ccccn23)=C1c1cn2c3c(cc(F)cc13)CN(C(=O)N1CCCCC1)CC2
Summary of the method: as §1

[5] = compound: c1cn2cc(-c3ccc4cn[nH]c4c3)nc(Nc3ccc(N4CCOCC4)cc3)c2n1 [entospletinib]
Summary of the method: as §1

Chain of UniProt Q13825 (Q13825 whole entry, looked up): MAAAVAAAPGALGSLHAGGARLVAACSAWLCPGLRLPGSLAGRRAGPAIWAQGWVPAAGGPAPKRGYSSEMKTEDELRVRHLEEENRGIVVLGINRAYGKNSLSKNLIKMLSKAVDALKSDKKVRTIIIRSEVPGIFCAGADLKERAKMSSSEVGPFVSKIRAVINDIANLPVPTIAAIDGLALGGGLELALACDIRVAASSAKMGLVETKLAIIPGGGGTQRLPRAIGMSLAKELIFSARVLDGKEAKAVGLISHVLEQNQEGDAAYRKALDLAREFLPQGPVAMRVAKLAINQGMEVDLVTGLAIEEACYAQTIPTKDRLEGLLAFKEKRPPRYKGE
Chain of UniProt P13994 (P13994 whole entry, looked up): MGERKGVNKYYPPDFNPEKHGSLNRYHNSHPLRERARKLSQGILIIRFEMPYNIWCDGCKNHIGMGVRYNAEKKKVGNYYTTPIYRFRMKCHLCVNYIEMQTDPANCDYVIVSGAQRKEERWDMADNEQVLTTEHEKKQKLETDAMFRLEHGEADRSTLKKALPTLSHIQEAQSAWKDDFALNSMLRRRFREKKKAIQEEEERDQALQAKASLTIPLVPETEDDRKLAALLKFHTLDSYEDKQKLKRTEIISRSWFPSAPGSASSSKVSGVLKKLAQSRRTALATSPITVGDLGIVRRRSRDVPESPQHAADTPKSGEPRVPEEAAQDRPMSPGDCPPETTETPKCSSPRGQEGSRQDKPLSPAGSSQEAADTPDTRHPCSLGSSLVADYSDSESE
Chain of UniProt P06493 (P06493 whole entry, looked up): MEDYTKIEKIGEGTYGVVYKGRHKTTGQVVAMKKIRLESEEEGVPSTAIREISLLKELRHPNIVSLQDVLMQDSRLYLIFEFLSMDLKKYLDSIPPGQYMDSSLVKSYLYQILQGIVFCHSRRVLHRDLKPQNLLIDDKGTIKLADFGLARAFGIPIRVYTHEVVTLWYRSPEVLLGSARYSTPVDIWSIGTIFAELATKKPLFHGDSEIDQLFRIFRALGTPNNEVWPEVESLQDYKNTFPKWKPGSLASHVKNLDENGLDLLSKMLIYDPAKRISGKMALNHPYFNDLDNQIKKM
Chain of UniProt O76039 (O76039 whole entry, looked up): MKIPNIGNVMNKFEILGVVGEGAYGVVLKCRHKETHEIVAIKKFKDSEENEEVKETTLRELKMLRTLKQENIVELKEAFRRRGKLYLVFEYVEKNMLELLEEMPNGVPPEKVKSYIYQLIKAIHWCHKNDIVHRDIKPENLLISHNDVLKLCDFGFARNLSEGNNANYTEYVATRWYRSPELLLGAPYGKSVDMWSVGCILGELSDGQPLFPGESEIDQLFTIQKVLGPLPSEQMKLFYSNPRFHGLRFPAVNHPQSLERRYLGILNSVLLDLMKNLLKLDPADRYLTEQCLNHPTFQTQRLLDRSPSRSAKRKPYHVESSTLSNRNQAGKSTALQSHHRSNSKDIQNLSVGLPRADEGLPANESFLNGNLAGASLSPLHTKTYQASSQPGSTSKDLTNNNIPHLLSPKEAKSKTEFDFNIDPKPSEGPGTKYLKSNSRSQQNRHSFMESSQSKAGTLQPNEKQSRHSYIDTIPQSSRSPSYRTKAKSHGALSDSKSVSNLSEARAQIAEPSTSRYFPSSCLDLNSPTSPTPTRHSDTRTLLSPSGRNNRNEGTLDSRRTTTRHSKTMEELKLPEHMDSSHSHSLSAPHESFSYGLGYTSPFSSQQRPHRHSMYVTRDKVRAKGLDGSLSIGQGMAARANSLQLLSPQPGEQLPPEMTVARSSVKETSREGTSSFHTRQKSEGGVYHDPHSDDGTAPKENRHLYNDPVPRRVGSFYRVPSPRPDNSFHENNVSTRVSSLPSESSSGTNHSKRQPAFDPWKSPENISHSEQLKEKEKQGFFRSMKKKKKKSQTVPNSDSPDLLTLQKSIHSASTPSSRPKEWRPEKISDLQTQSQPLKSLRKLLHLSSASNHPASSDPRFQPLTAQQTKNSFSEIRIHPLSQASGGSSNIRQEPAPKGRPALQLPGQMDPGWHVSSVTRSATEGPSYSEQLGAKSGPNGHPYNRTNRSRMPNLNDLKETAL
Chain of UniProt Q8IYX8 (Q8IYX8 whole entry, looked up): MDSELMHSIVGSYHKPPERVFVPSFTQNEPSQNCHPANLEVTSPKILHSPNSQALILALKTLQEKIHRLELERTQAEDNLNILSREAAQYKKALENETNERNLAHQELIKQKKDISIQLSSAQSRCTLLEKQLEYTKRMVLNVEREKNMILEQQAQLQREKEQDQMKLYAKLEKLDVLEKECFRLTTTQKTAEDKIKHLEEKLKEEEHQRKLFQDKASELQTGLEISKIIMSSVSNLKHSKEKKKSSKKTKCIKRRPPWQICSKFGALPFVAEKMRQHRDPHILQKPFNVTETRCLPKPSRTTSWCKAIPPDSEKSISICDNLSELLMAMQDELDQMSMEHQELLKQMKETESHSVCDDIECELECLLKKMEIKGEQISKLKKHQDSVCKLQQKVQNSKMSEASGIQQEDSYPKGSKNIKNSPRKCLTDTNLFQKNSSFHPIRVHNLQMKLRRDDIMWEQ
Chain of UniProt P55211 (P55211 whole entry, looked up): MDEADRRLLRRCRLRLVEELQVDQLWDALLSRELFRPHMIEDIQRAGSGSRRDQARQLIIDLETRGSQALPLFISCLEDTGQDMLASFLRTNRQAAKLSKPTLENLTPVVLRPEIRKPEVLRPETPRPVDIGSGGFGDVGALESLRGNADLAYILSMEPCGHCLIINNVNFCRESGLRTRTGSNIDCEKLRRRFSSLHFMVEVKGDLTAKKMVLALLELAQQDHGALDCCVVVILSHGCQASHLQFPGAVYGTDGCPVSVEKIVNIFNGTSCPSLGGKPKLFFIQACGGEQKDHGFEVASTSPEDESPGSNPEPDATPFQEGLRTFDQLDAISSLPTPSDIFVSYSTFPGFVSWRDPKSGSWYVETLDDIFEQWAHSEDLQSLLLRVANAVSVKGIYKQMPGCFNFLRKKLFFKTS
Chain of UniProt Q96B23 (Q96B23 whole entry, looked up): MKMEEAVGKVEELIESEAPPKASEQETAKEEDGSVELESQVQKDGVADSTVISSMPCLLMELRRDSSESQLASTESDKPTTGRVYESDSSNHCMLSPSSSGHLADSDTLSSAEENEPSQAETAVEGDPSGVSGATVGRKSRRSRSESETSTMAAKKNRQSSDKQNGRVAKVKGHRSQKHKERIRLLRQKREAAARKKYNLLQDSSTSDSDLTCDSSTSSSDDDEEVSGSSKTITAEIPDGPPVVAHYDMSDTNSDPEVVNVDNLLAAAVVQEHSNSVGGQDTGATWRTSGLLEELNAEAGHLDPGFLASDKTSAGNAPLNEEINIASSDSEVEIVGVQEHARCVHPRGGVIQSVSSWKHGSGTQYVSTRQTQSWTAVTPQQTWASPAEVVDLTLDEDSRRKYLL
Chain of UniProt P55210 (P55210 whole entry, looked up): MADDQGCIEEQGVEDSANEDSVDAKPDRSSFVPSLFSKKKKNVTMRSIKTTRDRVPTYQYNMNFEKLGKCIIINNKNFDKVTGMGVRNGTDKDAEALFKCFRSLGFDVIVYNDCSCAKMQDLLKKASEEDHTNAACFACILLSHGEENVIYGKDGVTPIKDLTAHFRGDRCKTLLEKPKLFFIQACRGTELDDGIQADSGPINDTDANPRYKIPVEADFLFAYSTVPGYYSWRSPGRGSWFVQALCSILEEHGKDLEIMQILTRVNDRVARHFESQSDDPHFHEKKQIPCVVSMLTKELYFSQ
Chain of UniProt Q7Z7K6 (Q7Z7K6 whole entry, looked up): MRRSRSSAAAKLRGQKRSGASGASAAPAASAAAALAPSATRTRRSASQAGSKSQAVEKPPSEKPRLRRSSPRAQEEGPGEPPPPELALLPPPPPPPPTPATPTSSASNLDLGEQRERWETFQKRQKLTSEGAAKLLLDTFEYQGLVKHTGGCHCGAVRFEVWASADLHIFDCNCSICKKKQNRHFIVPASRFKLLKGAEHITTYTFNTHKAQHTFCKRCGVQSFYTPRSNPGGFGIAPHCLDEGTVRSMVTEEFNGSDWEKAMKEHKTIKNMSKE

Row | Target | log2 fold change [1] | log2 fold change [2] | log2 fold change [3] | log2 fold change [4] | log2 fold change [5]
1 | AUH (UniProt Q13825) | 0.1 | -0.068 | 0.017 | -0.063 | -0.11
2 | CENPV (UniProt Q7Z7K6) | 0.396 |  |  | 0.039 | 0.084
3 | CDKL5 (UniProt O76039) | 0.037 |  |  | 0.011 | 0.017
4 | CCDC130 (UniProt P13994) |  | -0.003 | 0.173 | -0.306 | -0.076
5 | CDAN1 (UniProt H3BPZ6) |  |  |  | 0.006 | 
6 | CASP7 isoform 3 (UniProt P55210) |  | -0.254 | 0.113 | 0.01 | 0.063
7 | CDK1 (UniProt P06493) | 0.029 | -0.049 |  | -0.055 | 0.006
8 | CEP57L1 (UniProt Q8IYX8) |  | -0.23 | 0.133 | -0.044 | -0.029
9 | CAD (UniProt H7BZB3) | 0.113 | -0.54 | -0.006 |  | -0.008
10 | CASP9 (UniProt P55211) | 0.011 | -0.342 (active) | -0.004 | 0.019 | -0.002
11 | C18orf25 isoform 2 (UniProt Q96B23) | -0.014 | -0.034 | -0.067 |  | 0.038
